Gal4-VP16 FLuc = counter-screen for ROR gamma inhibitors: Gal4-VP16 reporter. Drosophila S2 Gal4-VP16 UAS-luciferase, luminescence, 20 h. Potency, µM (doses to about 53.6 µM), usual class: inhibitors. hit rate 3.5% among 310,000;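 further: Gal4-VP16 expression switched on by copper sulfate through the metallothionein promoter; nearly all actives have a fitted effect of over 50% in size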
GLP1R cytotox = cytotoxic in the GLP-1 receptor inverse agonist counter-screen; Potency, µM (doses to about 38.3 µM), hits mostly inhibitors; hit rate 0.13% among 410,000; HEK293 cAMP-luciferase reporter cells, luminescence, 24 h; AID 624418;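 further: loss of luciferase light is scored as toxicity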
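Step one: seed cells (200 cells/uL, DMEM with 10% Nu serum, 1% pen-strep). Step two: 12-hour incubation at 37 deg C. Step three: pin 23 nL compound, incubate 24 hr. Step four: add luciferase reagent, read luminescence 12 min later.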
GLP-1R agonist = activates the human GLP-1 receptor; P43220; HEK293 GLP-1R CRE-luciferase, luminescence, 4-6 h; cells express a hypersensitive GLP-1R form; Potency, µM (titrated, usually from 45.6 µM), hits mostly activators; hit rate 0.007% among 380,000
RORgamma inh = inhibitors of mouse ROR gamma transcriptional activity. P51450. Drosophila S2 Gal4-RORgamma UAS-luciferase reporter, 20 h. Potency, µM (top dose mostly 53.6 µM), most hits filed as inhibitors. hit rate 5.4% among 310,000. AID 2551; further: nearly all actives have a fitted effect of over 60% in size
Target sequence (P51450 whole entry, looked up, the tested form may be a part): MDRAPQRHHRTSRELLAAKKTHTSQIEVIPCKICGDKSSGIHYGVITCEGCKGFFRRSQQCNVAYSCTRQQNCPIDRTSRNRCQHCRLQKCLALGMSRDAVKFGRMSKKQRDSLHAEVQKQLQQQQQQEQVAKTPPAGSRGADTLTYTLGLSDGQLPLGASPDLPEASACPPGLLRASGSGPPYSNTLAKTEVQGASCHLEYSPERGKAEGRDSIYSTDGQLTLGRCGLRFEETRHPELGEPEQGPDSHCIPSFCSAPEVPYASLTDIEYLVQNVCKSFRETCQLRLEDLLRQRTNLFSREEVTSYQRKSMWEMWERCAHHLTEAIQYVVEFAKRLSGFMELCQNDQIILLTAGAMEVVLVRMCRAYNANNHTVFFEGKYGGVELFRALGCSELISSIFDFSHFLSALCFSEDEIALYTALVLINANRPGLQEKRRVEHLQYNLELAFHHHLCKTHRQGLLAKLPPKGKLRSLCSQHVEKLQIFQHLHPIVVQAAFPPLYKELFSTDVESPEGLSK
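Stable Schneider cell line, Gal4 DNA-binding domain fused to ROR gamma, UAS-luciferase. Cmpd 1 hr RT → CuSO4 700 uM final → 20 hr RT → luciferase reagent 10 min → luminescence.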
GLP1R inv ag = acts as inverse agonist at human GLP-1 receptor | HEK293 GLP-1R CRE-luciferase, luminescence, 24 h; GLP-1R form is constitutively active | P43220 | Potency, µM (series often up to 38.3 µM), most hits filed as inhibitors | hit rate 1.6% among 410,000 | AID 624417; further: nearly all actives have a fitted effect of over 55% in size
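Using stably transfected HEK293 (constitutively active GLP-1R, cAMP-luciferase reporter), compounds were incubated 24 hr and luciferase measured by luminescence.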
A number is an active result; . = inactive; ? = inconclusive; / = no result given; [ ] = remark or other dose. The list is not random: actives were taken first. Their share in the collection is about 5.9%. The call rests on the fitted dose curve; in most records, active means well fitted curve in the direction sought with a large enough effect; inconclusive means small, poorly fitted or top-dose-only effect, or another doubt; inactive means no such curve, though single readings can be large; an effect the other way counts as inactive or inconclusive.

SMILES	Gal4-VP16 FLuc	GLP1R cytotox	GLP-1R agonist	RORgamma inh	GLP1R inv ag
CCCCCC(=O)NC(=S)Nc1ccc2oc(=O)ccc2c1	?	.	.	11µM	.
O=C(CCN1C(=O)/C(=C\c2ccccc2)SC1=S)N1CCCCC1	.	.	?	.	.
CCOC(=O)c1cnc(SCc2cccc(C)c2)nc1N	.	.	?	?	10µM
COCCCNC(=S)NNC(=O)c1ccoc1C	?	.	.	?	.
COc1ccc(N2CSC3=C(C#N)C(c4cc(OC)ccc4OC)CC(=O)N3C2)c(OC)c1 (stereo not given)	?	.	.	?	.
COC(=O)c1cn[nH]c1NC(=S)Nc1ccc(Cl)c(Cl)c1	?	.	.	?	.
C/C(=N\NC(N)=S)C1=CCC2C3CC[C@H]4CC(O)CC[C@]4(C)C3CC[C@]12C (stereo not given in full)	?	.	.	2.5µM	?
CCOC(=O)[C@]12CCCC=C1N(Cc1ccc(Cl)cc1Cl)C(=O)[C@H](CC(=O)NCc1cccc(C(F)(F)F)c1)C2	/	.	.	/	?
CSc1ccc(/C=N/NC(=O)c2cccc(O)c2)cc1	2.2µM	.	.	.	?
Cc1c(C(=O)OC(C)C)sc(NC(=O)C2c3ccccc3Oc3ccccc32)c1C(=O)OC(C)C	/	.	/	/	8.9µM
S=C1NC2=C(CCCC2)C2(CCCCC2)N1	1.78µM	.	.	2µM	.
CNC(=S)NNC(=O)COc1ccc(C)c(C)c1	7.1µM	?	.	6.3µM	.
CC1CCCCC1NC(=O)CCn1c(=S)[nH]c2ccccc2c1=O (stereo not given)	/	.	.	/	.
CNc1sc(C(=O)c2ccccc2F)c(N)c1-c1nc2ccccc2s1	13µM	.	.	7.9µM	.
CCOC(=O)c1[nH]c(C)c(C(=O)N2CCc3c([nH]c4ccccc34)C2c2ccccn2)c1C (stereo not given)	.	.	.	.	11µM
O=C(NNC(=S)NC(=O)c1ccc(F)cc1)c1cccnc1	?	.	.	?	.
CCn1cc(C(=O)OCC(=O)Nc2cc(Cl)ccc2OC)c(=O)c2ccc(C)nc21	/	.	.	/	.
CCOC(=O)C1=C(CS(=O)(=O)c2ccc(Br)cc2)NC(=O)NC1c1ccccc1 (stereo not given)	/	.	.	/	.
CC(C)c1ccc(N2C(=O)N(Cc3ccccc3Cl)c3ccccc3S2(=O)=O)cc1	/	.	.	/	?
CO[C@H]1COC(=O)[C@@H](C)COC(=O)[C@@H](COCc2ccccc2)NC(=O)C/C=C\[C@H]1C	.[10 µM]	/	/	.[10 µM]	/
Cc1cc(C(=O)Nc2ccc(Cl)cc2)c(C)n1-c1ccccc1	?	.	.	?	.
CCC(=O)NC(c1ccccc1OC)c1ccc2cccnc2c1O (stereo not given)	5µM	?	.	5µM	?
COc1ccc(NC(=S)N(CCCN2CCOCC2)C(C)c2cc3ccccc3o2)cc1 (stereo not given)	.	.	.	10µM	?
N/C(=N\OC(=O)c1ccc(Cl)cc1Cl)c1ccccn1	?	.	.	7.08µM	5.62µM
COc1ccccc1C/C(N)=N/OC(=O)/C=C/c1ccccc1	.	.	.	5.6µM	?
SMILES	Gal4-VP16 FLuc	GLP1R cytotox	GLP-1R agonist	RORgamma inh	GLP1R inv ag
CCc1cccc(C)c1NC(=S)N(CCN(C)C)Cc1cccs1	.[10 µM]	.	.	11.2µM	?
CCN(CC)c1ccc2c(Cl)c(Br)c(=O)oc2c1	3.98µM	.	.	?	?
O=S(=O)(Nc1cc(O)cc2cccnc12)c1ccc(Br)s1	6.3µM	/	/	7.9µM	/
COC(=O)c1c(-c2ccccc2)[nH]c(-c2nccc3ccccc23)c1C(=O)OC	/	.	.	/	?
Cc1ccc(S(=O)(=O)Oc2ccccc2)cc1	/	.	.	/	?
Cc1ccc(C2=Nc3ccccc3N=C(C(Cl)Cl)C2)cc1	?	.	.	11µM	.
O=S1(=O)N=C(Nc2nc3c(s2)CCCC3)c2ccccc21	1.26µM	?	.	0.447µM	4.47µM
CC1Cc2ccccc2N1C(=S)NC(=O)C1(C)CC1(Cl)Cl (stereo not given)	2.24µM	.	.	0.631µM	?
Cc1cc(C(F)(F)F)nn1Cc1n[nH]c(=S)n1-c1ccc(F)cc1	.	.	.	?	.
COc1ccc(O)c(-c2cc(-c3ccccc3Cl)[nH]n2)c1	?	.	.	?	?
COC(=O)c1c(-c2cccs2)csc1NC(=O)c1ccc(C(C)(C)C)cc1	/	.	/	/	.
Cc1sc(NC(=S)Nc2ccc(F)cc2)c(C(N)=O)c1C	11.2µM	.	.	8.91µM	.
Cc1ccc(N(CC(=O)Nc2cc(Cl)ccc2Oc2ccccc2)S(C)(=O)=O)c(C)c1	.	.	.	.	7.1µM
CCOc1ccc(S(=O)(=O)N(CC(=O)Nc2ccc(OC)c(Cl)c2)c2ccccc2)cc1	/	.	.	/	.
COc1ccc(NC(=O)c2oc3ccccc3c2NC(=O)Cc2cccs2)cc1	/	.	.	/	.
COc1ccccc1/C=C/C=N/n1c(-c2ccco2)n[nH]c1=S	.	.	.	0.63µM	.
Cc1ccc(C(=O)C(C)OC(=O)C2CCN(c3ccc(C(F)(F)F)cn3)CC2)cc1C (stereo not given)	/	.	.	/	?
Cc1ccc(C(=O)NC(=S)NNC(=O)c2ccccc2[N+](=O)[O-])cc1	3.2µM	.	.	3.2µM	.
CCc1cnc2c(c1SCc1cc(OC)cc(OC)c1)c(=O)n(C)c(=O)n2C	/	.	/	/	.
CC1CCN(C(=O)CSc2c3c(nc4ccc(Cl)cc24)CCCC3)CC1	/	.	/	/	?
CCc1c(C)c2ccc3c(c2oc1=O)CN(Cc1ccccc1)CO3	/	.	.	/	.
Nc1[nH]c(N=NC(=O)c2ccccc2O)c2ccccc12	?	.	.	?	.
Cc1oc(-c2ccccc2Cl)nc1CN1CCCC1c1ccc(F)cc1 (stereo not given)	.	.	.	11.2µM	?
C/C(=N\NC(=O)c1ccco1)c1cccc2ccccc12	.	.	.	.	.
COc1ccc(OCc2nc3c4cc(OC)c(OC)cc4nc(=S)n3[nH]2)cc1	0.71µM	?	.	0.4µM	.
SMILES	Gal4-VP16 FLuc	GLP1R cytotox	GLP-1R agonist	RORgamma inh	GLP1R inv ag
Brc1cccc(-c2cnc3n2CCCCC3)c1	10µM	.	.	0.4µM	?
Cc1ccc(Sc2ccc(NC(=O)CCl)cc2)c(C)c1	5µM	?	.	2.8µM	?
N#CCCn1c(=O)c(-c2cccc(C#N)c2)nc2cnc(N3CCOCC3)nc21	.	/	/	.	/
C=C1C2CC[C@]3(CCC4[C@@]5(C)CCC[C@@]4(CN(CCO)C5)[C@@H]3C2)[C@@H]1O (stereo not given in full)	.	/	/	.	/
CCOC(=O)c1ccc(NC(=O)c2nc[nH]c2C(=O)N[C@@H](C)C(=O)OC(C)(C)C)cc1	.	.	.	?	.
CCCCN(CC)CCNC(=O)c1ccc2c(Cl)c3c(nc2c1)CCC3	.	?	.	.	?
Cc1ccc(NC(=O)CNC(c2ccccc2)c2ccccc2)c(F)c1	.	.	.	.	11.2µM
O=C(NC(=S)NNC(=O)c1ccccc1O)c1ccc([N+](=O)[O-])cc1	.	.	.	.	.

Assay outcomes deposited in PubChem by National Center for Advancing Translational Sciences (NCATS).
